Data on eight compounds can be found in PubChem BioAssay (NCI).

Holding throughout (assay): NCI-60 one-dose screen, 48 h (100 = growth as untreated, 0 = no growth, -100 = all killed)
What all share (details): 10 µM

The test system of assay [1] is NCI-H23 lung.
Assay [2] concerns NCI-H226 lung.
The test system of assay [3] is NCI-H322M lung.
Assay [4] has as its system HOP-62 NSCLC.
The subject of assay [5] is NCI-H460 lung.
The test system of assay [6] is HOP-92 NSCLC.
The test system of assay [7] is NCI-H522 lung.
In assay [8] the test system is A549/ATCC NSCLC.
Assay [9] concerns 786-0 renal.
The test system of assay [10] is COLO 205 colon.
The test system of assay [11] is DU-145 prostate.
Assay [12] concerns K-562 leukemia.
Assay [13] deals with MDA-MB-231 breast.
Assay [14] relates to RXF 393 renal.
The subject of assay [15] is SF-268 CNS.
Assay [16] has as its system SF-295 CNS.
In assay [17] the test system is SF-539 CNS.
The subject of assay [18] is UACC-257 melanoma.
In assay [19] the test system is M14 melanoma.

Structures are written as SMILES. Compounds without any hit were thinned out: in the full panel of roughly 83,000, 20% have a hit.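 Plates (96-well) were seeded with cells, treated with compound at one concentration, and incubated for 48 hours before percent growth was determined.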 Values without a mark were called inactive. The source made the active and inactive calls. How the source made its calls: active means growth percent below 10; inactive means the rest.

For the compound `O=[N+]([O-])c1ccc(S(=O)(=O)OCCCCOS(=O)(=O)c2ccc([N+](=O)[O-])cc2)cc1`, the growth in [1] was 102%; in assay [2], 90.1%; in [3], 112%; in assay [4] it was 98.5%; in assay [5] it was 108%; in assay [6], 110%. Moreover, the growth is 96.8% in [7]; 103% in [8]; 99% in assay [9]; 117% in assay [10]; 107% in assay [11]; 94.7% in assay [12]. Besides, the growth in assay [13] was 106%; in [14] it was 112%; in [15], 106%; in [16] it was 105%; in assay [17], 104%; in assay [18], 108%. Besides, the growth in assay [19] was 104%.

Regarding `O=C(/C=C/c1nnc2n(Cc3ccccc3)c(=O)c3c4c(sc3n12)CCCC4)c1ccccc1`, the growth in assay [1] is 96.9%; in assay [2], 102%; in assay [3] it was 107%; in [4], 92.4%; in assay [5], 104%; in assay [6], 77.1%. The growth was -3.27% (active) in assay [7]; 104% in assay [8]; 83.8% in [9]; 78.6% in assay [10]; 121% in [11]; 5.09% (active) in assay [12]. Also, the growth is 106% in assay [13]; 98.3% in assay [14]; 75.5% in assay [15]; 40.4% in assay [16]; 99.6% in [17]; 86.5% in assay [18]. Further, in assay [19], the growth is 92.7%.

`CCOc1nc(-c2ccccc2)cc2c(O)c(C(=O)NC(C)C)[nH]c(=O)c12`: the growth in assay [1] was 97%; in assay [2], 105%; in assay [3], 120%; in [4], 99.7%; in [5], 105%; in assay [6], 58.2%. For the same compound, the growth was 88.3% in assay [7]; 104% in assay [8]; 112% in assay [9]; 118% in assay [10]; 107% in assay [11]; 95% in assay [12]. The growth in [13] is 106%; in [14], 78.1%; in [15], 105%; in assay [16] it was 89.9%; in assay [17] it was 99.3%; in assay [18], 84.8%. Moreover, in assay [19], the growth is 101%.

`COc1ccccc1CNCCCN1C(=O)c2ccc3c4c(ccc(c24)C1=O)C(=O)N(CCCNCCNCCCN)C3=O`: the growth in [1] is 6.85% (active); in [2] it was 39.9%; in assay [3] it was 27.9%; in assay [4] it was 40.4%; in [5] it was 6.29% (active); in assay [6], 66.3%. For the same compound, the growth is -0.0156% (active) in assay [7]; 6.04% (active) in assay [8]; 45.4% in [9]; -59.4% (active) in assay [10]; 16.3% in [11]; 10.2% in [12]. Besides, the growth in assay [13] was 20.3%; in assay [14] it was 25.2%; in assay [15], 1.02% (active); in assay [16], 51.3%; in assay [17] it was 14.1%; in assay [18], -6.36% (active). Further, the growth in [19] was 46.7%.

Turning to `Oc1[nH]c2ccccc2c1/C=c1/cc2c(c(-c3ccc(C(F)(F)F)cc3)n1)=Nc1ccccc1-2`, the growth in assay [1] is 71.1%; in assay [2], 54.1%; in assay [3], 93.8%; in assay [4], 85%; in assay [5], 22%; in [6] it was 20.7%. Moreover, the growth in assay [7] was 33.5%; in assay [8] it was 56.8%; in assay [9], 66%; in assay [10] it was 33.9%; in assay [11], 62.5%; in assay [12], 22.8%. Also, the growth in assay [13] was 45.6%; in assay [14], 56.1%; in [15] it was 79.1%; in assay [16], 37%; in [17] it was 83.5%; in assay [18], 82.4%. Besides, in assay [19], the growth was 33.5%.

Take `CC1(C)CCc2cc(-c3ccn(S(=O)(=O)c4ccc(Cl)cc4)n3)ccc2O1`: the growth is 65.5% in assay [1]; 74.4% in [2]; 94.2% in [3]; 92.9% in assay [4]; 73.8% in assay [5]; 8% (active) in assay [6]. The growth in assay [7] is 66.2%; in assay [8], 67.4%; in [9], 71.4%; in assay [10], 117%; in assay [11] it was 88.3%; in assay [12], 52.4%. In addition, the growth is 76.4% in assay [13]; 89% in [14]; 90.7% in [15]; 78.7% in assay [16]; 101% in assay [17]; 64.9% in assay [18]. Further, the growth in assay [19] is 80.1%.

Consider `Cc1cc(C#Cc2ccccc2)ccc1-n1c(/C=C/c2cc(O)ccc2O)nc2ccccc2c1=O`, for which the growth is -11.6% (active) in assay [1]; -41% (active) in assay [2]; -19.5% (active) in [3]; -33.1% (active) in [4]; -48.5% (active) in assay [5]; -17.9% (active) in assay [6]. The growth in assay [7] is -74.6% (active); in assay [8] it was 8.93% (active); in assay [9] it was 17.4%; in assay [10], -65.9% (active); in [11], 2.27% (active); in assay [12], 7.36% (active). In addition, the growth in assay [13] is -24.2% (active); in assay [14] it was -27.9% (active); in assay [15] it was 5.15% (active); in assay [16], -14.6% (active); in [17], -20.9% (active); in assay [18], 20%. Moreover, in assay [19], the growth is -3.57% (active).

For `CCOC(=O)c1c(O)c2cc(-c3ccccc3)nc(OCC)c2c(=O)n1C`, the growth is 85.8% in assay [1]; 79% in assay [2]; 122% in assay [3]; 93.2% in [4]; 110% in assay [5]; 51.7% in assay [6]. Further, the growth in [7] was 98.9%; in assay [8] it was 99.4%; in assay [9] it was 94%; in assay [10], 117%; in assay [11], 107%; in assay [12], 97.1%. Moreover, the growth in assay [13] was 95.9%; in [14], -0.249% (active); in [15], 94.3%; in assay [16], 95.6%; in [17] it was 94.6%; in assay [18], 54.9%. Moreover, the growth in assay [19] is 87.8%.
